For 28 compounds, z-score results are on record in PubChem BioAssay.

Structures are written as SMILES. A number with no mark means an inactive call.

The first experiment can be described thus: PSAC antagonists in infected red cells, primary screen, cell-based, P. falciparum Indochina, OD700, 2 h (AID 1155).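 Note: lysis reports solute entry through the parasite surface anion channel PSAC; channel blockers reduce lysis of infected cells.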 The settings on record: P. falciparum Indochina infected erythrocytes, osmotic lysis OD700; higher = more signal, called active from +8 up or from −8 down.
As to `COc1ccc([Si](C)(C)[C@@H]2[C@@H](CCO)O[C@]3(C(=O)N(Cc4ccccc4)c4ccc(N5CCOC5=O)cc43)[C@H]2C)cc1`, the z-score was -0.0856.

In the case of `C=C(/C(=C/C[C@H](OC(C)=O)c1ccc(CO)o1)c1cnc2ccccc2c1)C(C)C`, the z-score is 0.625.

Turning to `CCCCCCCCCCC(O)C1C=CC2C(=O)N(c3ccccc3)C(=O)C2N1Nc1ccc(C#N)cc1` (stereo not drawn), the z-score was 2.33.

A short description of a further experiment: osmotic lysis modulators in infected erythrocytes, primary screen, PSAC antagonist project, cell-based, P. falciparum Indochina, OD700, 3 h (AID 1156). The settings on record: higher = more signal, called active from +8 up or from −8 down.
Turning to `COc1cc2c(cc1O)C(c1cccs1)N(Cc1cc3c(cc1Br)OCO3)CC2` (stereo not drawn), the z-score is -1.06.

With `CCC#CCN(Cc1ccccc1Br)[C@H](/C=C/C1CC1)[C@@H](O)Cc1ccccc1`, the z-score is -0.239.

Consider `COC(=O)[C@@]1(Cc2ccccc2)[C@H]2c3cc(C(=O)N4CCCC4)n(CCc4ccccn4)c3C[C@H]2CN1C(=O)c1ccccc1`, for which the z-score is 1.54.

Regarding `CCCCC(CC)C(O)C1C=CC2C(=O)N(c3ccccc3)C(=O)C2N1Nc1ccccc1F` (stereo not drawn), the z-score was -0.42.

Take `[N-]=[N+]=Nc1ccccc1[C@@H]1OC(c2ccc(OCCCO)cc2)=N[C@]1(Cc1ccccc1)C(=O)N1CCCCC1`: the z-score was 3.01.

With `CC1CC/C=C\[C@H]2OC34C=CCN(C(C)C)C(=O)[C@H]3N(CCO)C(=O)[C@@H]4C2C(=O)O1` (stereo partly drawn), the z-score was -0.285.

In the case of `CCOC(=O)C1=C[C@@H](C(C)(C)C)N(S(=O)(=O)c2ccc(C)cc2)[C@H]1c1cccc2ccccc12`, the z-score was 0.31.

`CC(C)[Si]1(C(C)C)OCc2cc(-c3ccc(-c4ccc(Cl)c(Cl)c4)o3)nc(-c3ccccc3)c21`: the z-score is 0.6.

Consider `CCCCCCc1nc(Cc2cc(OC)c(OC)c(OC)c2)cc2c1[Si](C(C)C)(C(C)C)OC2`, for which the z-score is 0.908.

As for `C=CC[C@@H](OC(=O)Nc1ccc(SC)cc1)c1ccc(O)c(F)c1`, the z-score is 1.9.

On to `Cc1ccc(NN2C(C(O)c3c(F)cccc3Cl)C=CC3C(=O)N(C4CCCCC4)C(=O)C32)cc1` (stereo not drawn), for which the z-score is 2.45.

As for `COc1ccc([Si](C)(C)[C@@H]2[C@@H](CC(=O)N(CCO)Cc3ccccc3)O[C@]3(C(=O)N(Cc4cccc(N5CCCCC5=O)c4)c4ccccc43)[C@H]2C)cc1`, the z-score was 0.422.

Turning to `NC(=O)[C@H]1[C@@H]2C(=O)O[C@@H](c3ccccc3)[C@@H](c3ccccc3)N2[C@@H](c2ccc(OCCO)cc2)[C@]12C(=O)Nc1ccc(C#CCCO)cc12`, the z-score is -1.02.

For the compound `COc1cc(C(O)C2C=CC3C(=O)N(C)C(=O)C3N2Nc2ccccc2)cc(OC)c1OC` (stereo not drawn), the z-score was 0.508.

Turning to `C#Cc1cc2ccccc2oc1=O`, the z-score is 0.898.

For the compound `CC(=O)NCCCC[C@@H]1NC(=O)[C@@H]2C[C@H](C(=O)NCCCCCN)[C@H](c3cccc(OCCO)c3)N2C1=O`, the z-score was 1.98.

On to `COc1ccc(CCNC(=O)[C@@]2(c3ccc([N+](=O)[O-])cc3)CC(=O)N(C3CCCCC3)[C@@H]2c2ccc(CO)cc2)cc1`, for which the z-score was 1.03.

Consider `NCCCCCNC(=O)[C@@H]1C[C@@H]2C(=O)N[C@@H](CCCCN)C(=O)N2[C@@H]1c1ccc(O)cc1`, for which the z-score was -2.34.

Regarding `NCCCCCNC(=O)[C@H]1C[C@H]2C(=O)N3CCC[C@H]3C(=O)N2[C@H]1c1cccc(OCCO)c1`, the z-score is 0.428.

On to `COCCOC(=O)N1C(=O)[C@@]2(c3cc(C#CCCO)ccc31)[C@H](c1ccc(OCCO)cc1)N1[C@H](c3ccccc3)[C@H](c3ccccc3)OC(=O)[C@H]1[C@@H]2C(=O)Nc1nc2ccccc2s1`, for which the z-score was 0.258.

For `COC(=O)C1=CC(CCCO)=CC(c2cccs2)N(C)C=C1C(=O)OC` (stereo not drawn), the z-score is 0.148.

As for `COCCOC(=O)N1C(=O)[C@@]2(c3cc(C#CC4(O)CCCCCC4)ccc31)[C@H](c1ccc(O)cc1)N1[C@H](c3ccccc3)[C@H](c3ccccc3)OC(=O)[C@H]1[C@@H]2C(=O)N1CCN(c2ncccn2)CC1`, the z-score was -0.166.

In the case of `COc1ccc([Si](C)(C)[C@@H]2[C@@H](CCO)O[C@]3(C(=O)N(Cc4cccc(NC(=O)[C@H](C)O)c4)c4ccccc43)[C@H]2C)cc1`, the z-score was -1.04.

In the case of `Cc1ccc(S[C@]2(C(=O)O)CC(=O)N(C3CCCCC3)[C@@H]2c2ccc(CO)cc2I)cc1`, the z-score was 0.796.

As for `O=C1C[C@]2(c3ccc([N+](=O)[O-])cc3)C(=O)N(C3CC3)c3cc(CO)ccc3[C@H]2N1CC12CC3CC(CC(C3)C1)C2`, the z-score is 0.474.
